For eight compounds, growth results are on record in PubChem BioAssay (NCI).

Several values for one entry are separate records, joined by “and”; a condition that tells them apart may be missing. Equal entries are not always repeated. This is part of a sample that, as a whole, favours compounds with a hit. Of some 83,000 tested, about 20% had one in any assay.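 Results are percent growth after 48 hours of single-concentration exposure. 100 means growth as in untreated cells, lower positive values show inhibition; negative values down to -100 show cell death.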 Values without a mark were called inactive. Activity calls are given as the source filed them. How the source made its calls: active means growth percent below 10; inactive means the rest.

Experiment in all cases: NCI-60 one-dose screen, 48 h (100 = growth as untreated, 0 = no growth, -100 = all killed)
One experiment relates to HCT-15 colon. Conditions: 10 µM.
The next experiment concerns HT29 colon. As to conditions: 10 µM.
Another experiment concerns SNB-75 CNS. As to conditions: 10 µM.
Another experiment concerns SNB-19 CNS. As to conditions: 10 µM.
Another experiment has as its system U251 CNS. Conditions: 10 µM.
Another experiment concerns PC-3 prostate. As to conditions: 10 µM.
The subject of the next experiment is SK-MEL-5 melanoma. As to conditions: 10 µM.
Another experiment has as its system UACC-62 melanoma.
The next experiment deals with LOX IMVI melanoma. Conditions: 10 µM.
The test system of a further experiment is SK-MEL-28 melanoma. As to conditions: 10 µM.
Another experiment has as its system SK-MEL-2 melanoma. Conditions: 10 µM.
A further experiment deals with EKVX NSCLC. Conditions: 10 µM.
Another experiment has as its system SN12C renal. Conditions: 10 µM.
The next experiment has as its system UO-31 renal. Conditions: 10 µM.
Another experiment deals with TK-10 renal.
In a further experiment the test system is ACHN renal. As to conditions: 10 µM.
In another experiment the test system is CAKI-1 renal. As to conditions: 10 µM.
The next experiment concerns A498 renal. As to conditions: 10 µM.
The subject of another experiment is CCRF-CEM leukemia. As to conditions: 10 µM.
In a further experiment the test system is MOLT-4 leukemia. Conditions: 10 µM.

As to `CCC/C=C(/C(C)=O)C(=O)OCC`, the growth in the experiment with HCT-15 colon was 109%; in the experiment on HT29 colon it was 111%; with SNB-75 CNS, 89.2%; in the experiment on SNB-19 CNS, 94.8%; in the experiment on U251 CNS it was 103%; in the experiment on PC-3 prostate, 88.5%. The growth in the experiment on SK-MEL-5 melanoma is 112%; in the experiment on UACC-62 melanoma (10 µM unless noted) it was 95.1%; with LOX IMVI melanoma it was 102%; in the experiment with SK-MEL-28 melanoma it was 122%; in the experiment on SK-MEL-2 melanoma it was 132%; in the experiment on EKVX NSCLC, 168%. Further, the growth in the experiment with SN12C renal is 101%; in the experiment on UO-31 renal, 101%; in the experiment with TK-10 renal (10 µM unless noted), 139%; in the experiment with ACHN renal, 103%; in the experiment with CAKI-1 renal, 128%; with A498 renal, 132%. The growth was 143% in the experiment with CCRF-CEM leukemia and 135% in the experiment with MOLT-4 leukemia.
In the case of `CC(C)COC(=O)COC(=O)OCCOCCOC(=O)OCC(=O)OCC(C)C`, the growth in the experiment with HCT-15 colon was 104%; in the experiment on HT29 colon it was 101%; in the experiment on SNB-75 CNS, 102%; in the experiment with SNB-19 CNS, 101%; in the experiment on U251 CNS, 94.9%; in the experiment on PC-3 prostate, 94.8%. Moreover, the growth in the experiment on SK-MEL-5 melanoma was 101%; with UACC-62 melanoma (10 µM unless noted), 97.6%; in the experiment with LOX IMVI melanoma it was 106%; with SK-MEL-28 melanoma, 107%; in the experiment on SK-MEL-2 melanoma, 94.2%; with EKVX NSCLC, 119%. Besides, the growth in the experiment on SN12C renal is 97.9%; in the experiment on UO-31 renal, 89.8%; in the experiment with TK-10 renal (10 µM unless noted), 91.9%; in the experiment with ACHN renal, 95.7%; with CAKI-1 renal, 116%; in the experiment on A498 renal, 99.9%. For the same compound, the growth with CCRF-CEM leukemia was 106%.
For the compound `Cc1cc(C(O)(c2ccc(Nc3ccccc3)cc2)c2ccc(Nc3ccc(S(=O)(=O)O)cc3)cc2)ccc1N` (centres undefined), the growth in the experiment on HCT-15 colon was -54% (active); in the experiment on HT29 colon, -78.4% (active); with SNB-75 CNS, 16.8%; in the experiment with SNB-19 CNS, 19.7%; in the experiment on U251 CNS, -59.4% (active); in the experiment on PC-3 prostate it was 12.1%. The growth in the experiment on SK-MEL-5 melanoma was -90.4% (active); with UACC-62 melanoma (10 µM unless noted) it was -22.7% (active); in the experiment on LOX IMVI melanoma, -65.9% (active); in the experiment with SK-MEL-28 melanoma, -86.9% (active); in the experiment on SK-MEL-2 melanoma it was -33.1% (active); in the experiment on EKVX NSCLC it was 9.86% (active). Also, the growth is 22.5% in the experiment on SN12C renal; 3.47% (active) in the experiment on UO-31 renal; 7.3% (active) in the experiment with TK-10 renal (10 µM unless noted); -13.2% (active) in the experiment on ACHN renal; 31.7% in the experiment on CAKI-1 renal; 2.33% (active) in the experiment on A498 renal. Further, the growth with CCRF-CEM leukemia was 2.35% (active); with MOLT-4 leukemia it was 8.2% (active).
Take `CC(=O)OCC1=CC2OC(=O)C3=COC(OC4OC(CO)C(O)C(O)C4O)C1C32` (centres undefined): the growth in the experiment on HCT-15 colon was 112%; with HT29 colon it was 106%; with SNB-75 CNS, 104%; in the experiment on SNB-19 CNS it was 111%; in the experiment on U251 CNS, 101%; in the experiment on PC-3 prostate, 110%. The growth with SK-MEL-5 melanoma is 104%; in the experiment on UACC-62 melanoma (10 µM), 102%; in the experiment on UACC-62 melanoma (100 µM), 77.3% and 98.7%; in the experiment on LOX IMVI melanoma, 111%; in the experiment with SK-MEL-2 melanoma, 138%; in the experiment with EKVX NSCLC it was 101%. For the same compound, the growth in the experiment on SN12C renal is 101%; in the experiment with UO-31 renal, 96.7%; in the experiment on TK-10 renal (10 µM), 113%; in the experiment on TK-10 renal (100 µM), 81% and 93.8%; in the experiment with ACHN renal, 111%; in the experiment with CAKI-1 renal it was 101%. Moreover, the figures for the growth in the experiment on CCRF-CEM leukemia and with MOLT-4 leukemia were 104% and 141%, respectively.
Consider `Cc1ccc(C(=O)N/N=C/c2ccc3c(c2)OCO3)cc1`, for which the growth was 91.6% in the experiment with HCT-15 colon; 104% in the experiment with HT29 colon; 95.8% with SNB-75 CNS; 96.7% in the experiment on SNB-19 CNS; 101% with U251 CNS; 82.8% in the experiment on PC-3 prostate. The growth in the experiment on SK-MEL-5 melanoma was 100%; with UACC-62 melanoma (10 µM unless noted), 76.3%; in the experiment with LOX IMVI melanoma, 89.1%; in the experiment with SK-MEL-28 melanoma, 107%; in the experiment on SK-MEL-2 melanoma, 90.4%; with EKVX NSCLC, 101%. Further, the growth in the experiment with SN12C renal is 96%; in the experiment with UO-31 renal, 78.2%; in the experiment with TK-10 renal (10 µM unless noted), 98%; with ACHN renal, 94.3%; with CAKI-1 renal, 93.3%; in the experiment with A498 renal, 96.6%. Further, the growth with CCRF-CEM leukemia was 84.8%; in the experiment with MOLT-4 leukemia, 91.2%.
Regarding `CN(c1ccccc1)c1ncnc2c1ncn2C`, the growth in the experiment with HCT-15 colon is 102%; in the experiment with HT29 colon, 102%; in the experiment on SNB-75 CNS, 92.8%; in the experiment with SNB-19 CNS it was 102%; in the experiment on U251 CNS, 98.9%; in the experiment with PC-3 prostate it was 95.8%. Further, the growth in the experiment with SK-MEL-5 melanoma was 102%; with UACC-62 melanoma (10 µM unless noted), 96.8%; in the experiment on LOX IMVI melanoma, 98.5%; in the experiment with SK-MEL-28 melanoma, 112%; with SK-MEL-2 melanoma, 100%; in the experiment on EKVX NSCLC it was 102%. Also, the growth in the experiment on SN12C renal is 98%; in the experiment with UO-31 renal, 79.9%; with TK-10 renal (10 µM unless noted), 105%; in the experiment on ACHN renal it was 101%; in the experiment with CAKI-1 renal, 94%; in the experiment with A498 renal, 88.4%. The results for the growth in the experiment with CCRF-CEM leukemia and in the experiment with MOLT-4 leukemia were 99.1% and 95.6%, respectively.
As to `C=CCOC(=O)C(=O)OCC=C`, the growth in the experiment with HCT-15 colon is 100%; in the experiment on HT29 colon, 101%; in the experiment with SNB-75 CNS, 102%; in the experiment on SNB-19 CNS it was 94.7%; in the experiment with U251 CNS, 106%; with PC-3 prostate, 97%. Moreover, the growth in the experiment on SK-MEL-5 melanoma is 98.8%; with UACC-62 melanoma (10 µM unless noted), 102%; in the experiment on LOX IMVI melanoma, 111%; in the experiment on SK-MEL-28 melanoma, 113%; in the experiment with SK-MEL-2 melanoma, 97.1%; in the experiment on EKVX NSCLC it was 132%. Moreover, the growth with SN12C renal was 101%; with UO-31 renal it was 108%; in the experiment on TK-10 renal (10 µM unless noted) it was 95.1%; with ACHN renal, 100%; in the experiment with CAKI-1 renal it was 136%; in the experiment with A498 renal it was 119%. The growth is 90.7% in the experiment on CCRF-CEM leukemia and 104% in the experiment with MOLT-4 leukemia.
Regarding `CN(C)c1ccc(S(=O)(=O)O)cc1`, the growth was 102% with HCT-15 colon; 102% with HT29 colon; 96.3% with SNB-75 CNS; 109% in the experiment on SNB-19 CNS; 108% in the experiment on U251 CNS; 88.9% with PC-3 prostate. The growth in the experiment with SK-MEL-5 melanoma was 98.9%; with UACC-62 melanoma (10 µM unless noted), 108%; in the experiment on LOX IMVI melanoma it was 102%; in the experiment with SK-MEL-28 melanoma it was 110%; in the experiment on SK-MEL-2 melanoma, 86.2%; in the experiment on EKVX NSCLC, 107%. For the same compound, the growth in the experiment on SN12C renal is 105%; in the experiment on UO-31 renal, 87.9%; in the experiment on TK-10 renal (10 µM unless noted), 89.2%; in the experiment on ACHN renal, 93.9%; in the experiment with CAKI-1 renal it was 105%; with A498 renal it was 94.9%. For the same compound, the growth is 95.9% in the experiment with CCRF-CEM leukemia and 107% with MOLT-4 leukemia.
